A number with no mark means an inactive call.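 Rule for the calls: active = AUC reduced over 20% with Padj below 0.05 in at least 2 of 3 replicates; inactive = otherwise.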
System: Bacteroides clarus
Test: growth AUC relative to DMSO control (median of replicates) (fraction); higher = more growth (less inhibition), active = hit call of the paper
Details: 20 µM; 24 h
In short: (§1)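 Gut bacterial monocultures in mGAM were treated with 20 µM compound (1% DMSO) and grown anaerobically at 37 °C in round-bottom 96-well plates from OD600 0.05. OD600 was read hourly for 24 h, with the minimum OD set to 0. Area under the growth curve was normalised to the plate median of solvent-only wells, or to row and column medians on the industrial chemical plate. Each value is the median of three biological replicates, each grown on a separate day.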

SMILES	growth AUC
N#Cc1c(Cl)c(Cl)c(Cl)c(C#N)c1Cl	0.563 (active)
N#CN=C1SCCN1Cc1ccc(Cl)nc1	1
CCCCC(C#N)(Cn1cncn1)c1ccc(Cl)cc1 (stereo not drawn)	0.952
O=C1C(Cl)=C(Cl)C(=O)c2ccccc21	0.987
CCOP(=S)(OCC)SCS(=O)(=O)CC	1.01
Nc1c(Cl)c(F)nc(OCC(=O)O)c1Cl	0.968
Nc1ccc(Cl)cc1	1.02
CCNS(=O)(=O)C(F)(F)C(F)(F)C(F)(F)C(F)(F)C(F)(F)C(F)(F)C(F)(F)C(F)(F)F	0.906
Cl.NC1=NCCN1Cc1ccc(Cl)nc1	1.02
CNC(=O)c1cc(Cl)cc(C)c1NC(=O)c1cc(Br)nn1-c1ncccc1Cl	0.952
O=C(NC(=O)c1c(F)cccc1F)Nc1cc(Cl)c(Oc2ncc(C(F)(F)F)cc2Cl)c(Cl)c1	0.997
COC(=O)NCc1cc(/C(C)=N\OCc2cccc(C)n2)ccc1Cl	0.984
NCCO.O=C(O)c1nc(Cl)ccc1Cl	1.04
CC(=O)O.NC(N)=NCCCCCCCCNCCCCCCCCN=C(N)N	0.442 (active)
CC1(C)CN=C(NN=C(/C=C/c2ccc(C(F)(F)F)cc2)/C=C/c2ccc(C(F)(F)F)cc2)NC1	0.979
CCCN(CC)CC1COC2(CCC(C(C)(C)C)CC2)O1 (stereo not drawn)	0.952
CCCOP(=S)(OCCC)SCC(=O)N1CCCCC1C (stereo not drawn)	0.953
CNC(=O)ON=C(CS(C)=O)C(C)(C)C (stereo not drawn)	0.997
Cc1ccccc1C(=O)Nc1cccc(OC(C)C)c1	0.992
COC(=O)/C(C)=C/OP(=S)(OC)OC	0.963

System: Bacteroides dorei
Test: as above
Details: 20 µM; 24 h
In short: as §1

SMILES	growth AUC
CN(C)c1nc(=O)n(C2CCCCC2)c(=O)n1C	1
Nc1c(Cl)c(Cl)c(Cl)c(Cl)c1Cl	0.956
Oc1ccc(-c2ccccc2)cc1	0.991
Cn1cc(-c2ccccc2)c(=O)c(-c2cccc(C(F)(F)F)c2)c1	1.01
CCCOCC(=Nc1ccc(Cl)cc1C(F)(F)F)n1ccnc1	0.982
O=P(O)(O)CCCl	0.986
CCNc1nc(NC(C)C)[nH]c(=O)n1	1.04
CC1=NNC(=O)N(/N=C/c2cccnc2)C1	1.04
S=C1NCCN1	1.06
COC(=O)N(C(=O)N1CO[C@@]2(C(=O)OC)Cc3cc(Cl)ccc3C2=N1)c1ccc(OC(F)(F)F)cc1	0.982
Clc1ccccc1Cl	0.992
C#CCC1=C(C)C(OC(=O)C2C(C=C(C)C)C2(C)C)CC1=O (stereo not drawn)	0.964
Cc1nnc(-c2ccccc2)c(=O)n1N	1
COC(=O)c1ccccc1CS(=O)(=O)NC(=O)Nc1nc(OC)cc(OC)n1	0.985
CCCCCCCCCc1ccc(O)cc1	1.01
COP(N)(=S)Oc1ccccc1C(=O)OC(C)C (stereo not drawn)	0.893
O=C(NCCc1ncc(C(F)(F)F)cc1Cl)c1ccccc1C(F)(F)F	1
CCN(Cc1ccc(Cl)nc1)/C(=C/[N+](=O)[O-])NC	0.975
N#Cc1c(Cl)c(Cl)c(Cl)c(C#N)c1Cl	0.931
N#CN=C1SCCN1Cc1ccc(Cl)nc1	0.967
CCCCC(C#N)(Cn1cncn1)c1ccc(Cl)cc1 (stereo not drawn)	0.98
O=C1C(Cl)=C(Cl)C(=O)c2ccccc21	0.958
CCOP(=S)(OCC)SCS(=O)(=O)CC	0.977
Nc1c(Cl)c(F)nc(OCC(=O)O)c1Cl	1.01
Nc1ccc(Cl)cc1	1
CCNS(=O)(=O)C(F)(F)C(F)(F)C(F)(F)C(F)(F)C(F)(F)C(F)(F)C(F)(F)C(F)(F)F	1.02
Cl.NC1=NCCN1Cc1ccc(Cl)nc1	0.975
CNC(=O)c1cc(Cl)cc(C)c1NC(=O)c1cc(Br)nn1-c1ncccc1Cl	0.999
